Measurements reported in PubChem BioAssay (NCI).
This is part of a sample that, as a whole, favours compounds with a hit. Of some 83,000 tested, about 20% had one in any assay.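 Compound tested at a single concentration for 48 hours in 96-well plates; a percent growth value below 10 was scored as active.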 Active and inactive are the calls of the source.

The compounds below were run on UACC-257 melanoma (assay: NCI-60 one-dose screen, 48 h (100 = growth as untreated, 0 = no growth, -100 = all killed)). Conditions: 10 µM unless noted.
With C=C1C(=O)O[C@H]2[C@H]1CC/C(COC(=O)NCCc1c[nH]c3ccccc13)=C\CC[C@@]1(C)O[C@@H]21 the growth was 63.3% (inactive). In the case of C/C(=N\Nc1cc(C)c2ccccc2n1)c1ccccn1, the growth is reported as -62.1% (active). For COC(=O)CNc1nc(N(C)O)nc(N(C)O)n1, the growth was 76.9% (inactive). For Cc1ccc(-c2nc([P+](c3ccccc3)(c3ccccc3)c3ccccc3)c(N3C[C@H]4C[C@H](C3)c3cccc(=O)n3C4)o2)cc1, the growth was 37.5% (inactive). In the case of Cc1nn(-c2ccc(Cl)cc2)c(=O)n1CCn1cnc2ccccc21, the growth is reported as 103% (inactive). In the case of CN1CCN(CCOc2ccc(-c3cnc4c(-c5ccccc5F)cnn4c3)cc2)CC1, the growth is reported as -7.9% (active). In the case of COc1cccc2c1C(=O)c1c(O)c3c(c(O)c1C2=O)C[C@@](O)(C(=O)CO)C[C@@H]3OC1C[C@H](N)[C@H](O)[C@H](C)O1 (some centres not stated), the growth is reported as -35% (active). In the case of CCC(CC)C(=O)OC(C)COc1ccc(C(C)(C)C)cc1 (configuration not stated), the growth is reported as 66.7% (inactive). In the case of CN1CCN(CCOc2ccc(-c3cnc4c(-c5cccc(F)c5)cnn4c3)cc2)CC1, the growth is reported as 67.1% (inactive). With CCCC1CCCCN1C(=O)OCC(C)C (configuration not stated) the growth was 110% (inactive). In the case of Cc1cccc(C)c1NC(=O)CSC(=S)N1CCCCC1, the growth is reported as 102% (inactive). For O=C(/C=C/c1cccc(O)c1)c1ccccc1O, the growth was 86.8% (inactive). For CCC(=O)c1c(C)[nH]c(C)c1C, the growth was 99% (inactive). COc1cc(-c2cc3ncccc3c3nc(OCCN(C)C)c4cccnc4c23)cc(OC)c1OC was tested, and the growth was 15.1% (inactive). In the case of O=C(/C=C/c1cccc2ccccc12)Nc1ncc(Cc2ccccc2)s1, the growth is reported as 60.8% (inactive). CC(C)/C=C/CC[C@](C)(O)[C@H]1CC[C@]2(C)[C@@H]1CC[C@@H]1[C@@]3(C)C/C(=C/c4cccc(C(F)(F)F)c4)C(=O)C(C)(C)[C@@H]3CC[C@]12C was tested, and the growth was 95.2% (inactive). O=C(NCN1C(=O)c2cccc3cccc(c23)C1=O)N1CCC(Cc2ccccc2)CC1 was tested, and the growth was 103% (inactive). With COc1cnc2c(c1)C(=O)c1c-2n(CCCNCCN2CCOCC2)c(=O)c2cc([N+](=O)[O-])ccc12 the growth was 5.34% (active). With Fc1ccc2nc(-c3cc(-c4ccc5c(c4)OCO5)n[nH]3)[nH]c2c1 the growth was 84.9% (inactive). For Cn1cc(-c2nc(-c3cn(C)c4ncccc34)cs2)c2cc(F)ccc21, the growth was 61.7% (inactive). NCCn1cc(-c2nc(-c3c[nH]c4ncccc34)cs2)c2ccccc21 was tested, and the growth was 92.8% (inactive). For CN(C)c1ccc(N)c2ccccc12, the growth was -2.3% (active). With CN(C)CCCCC(C(=O)CBr)(c1ccccc1)c1ccccc1 the growth was 6.07% (active). With O=C1Nc2ccccc2/C1=C/c1cn(CCCn2c3ccccc3c(=O)c3ccccc32)c2ccccc12 the growth was 109% (inactive). With C=C(C)[C@@H]1CC[C@]2(C=NCCCNCCCCNCCCN)CC[C@]3(C)[C@H](CC[C@@H]4[C@@]5(C)CCCNC(C)(C)[C@@H]5CC[C@]43C)[C@@H]12 the growth was 107% (inactive). CCCCn1c(-c2ccc(O)cc2)cn2c3c(=O)[nH]c(=O)n(C)c3nc12 was tested, and the growth was 79.1% (inactive). In the case of Cc1nn(-c2ccc(Br)cc2)c2nc3[nH]c(=O)[nH]c(=O)c3nc12, the growth is reported as 99% (inactive). Cc1cc2nc3c4cc(N)ccc4n(CCN(C)C)c3nc2cc1C was tested, and the growth was 11.9% (inactive). With COc1ccc(-c2nc3c(c(C)nn3-c3ccc(F)cc3)c(=O)[nH]2)cc1 the growth was 101% (inactive).

Each compound was assayed on M14 melanoma in the same assay as above. Conditions: 10 µM unless noted.
C=C1C(=O)O[C@H]2[C@H]1CC/C(COC(=O)NCCc1c[nH]c3ccccc13)=C\CC[C@@]1(C)O[C@@H]21 was tested, and the growth was -52.1% (active). For C/C(=N\Nc1cc(C)c2ccccc2n1)c1ccccn1, the growth was -81.4% (active). In the case of COC(=O)CNc1nc(N(C)O)nc(N(C)O)n1, the growth is reported as 46% (inactive). In the case of Cc1ccc(-c2nc([P+](c3ccccc3)(c3ccccc3)c3ccccc3)c(N3C[C@H]4C[C@H](C3)c3cccc(=O)n3C4)o2)cc1, the growth is reported as 82.3% (inactive). With COC(=O)[C@]12CC[C@@H](C)[C@H](C)[C@@H]1C1=CC[C@@H]3[C@@]4(C)CC(=O)[C@H](OC(=O)c5ccco5)[C@@]5(C)COC(=C45)C[C@@]3(C)[C@]1(C)CC2 the growth was 22.2% (inactive). For COc1ccc(/C=C/C(=O)NCC(C)O)cc1 (configuration not stated), the growth was 101% (inactive). Cc1nn(-c2ccc(Cl)cc2)c(=O)n1CCn1cnc2ccccc21 was tested, and the growth was 96.7% (inactive). With CN1CCN(CCOc2ccc(-c3cnc4c(-c5ccccc5F)cnn4c3)cc2)CC1 the growth was -80.3% (active). O=C(NO)c1ccc(Cn2c(=O)n(-c3ccccc3)c(=O)c3ccccc32)cc1 was tested, and the growth was 2.72% (active). With COc1cccc2c1C(=O)c1c(O)c3c(c(O)c1C2=O)C[C@@](O)(C(=O)CO)C[C@@H]3OC1C[C@H](N)[C@H](O)[C@H](C)O1 (some centres not stated) the growth was -71.6% (active). With CCC(CC)C(=O)OC(C)COc1ccc(C(C)(C)C)cc1 (configuration not stated) the growth was 96% (inactive). Nc1ccc(Cl)cn1 was tested, and the growth was 105% (inactive). In the case of CN1CCN(CCOc2ccc(-c3cnc4c(-c5cccc(F)c5)cnn4c3)cc2)CC1, the growth is reported as 2.02% (active). In the case of CCCC1CCCCN1C(=O)OCC(C)C (configuration not stated), the growth is reported as 109% (inactive). In the case of O=S(=O)(NCCNc1cc(-c2cn(-c3ccccc3)nc2-c2cccc(O)c2)ccn1)c1cccc(F)c1, the growth is reported as 31.8% (inactive). In the case of Cc1cccc(C)c1NC(=O)CSC(=S)N1CCCCC1, the growth is reported as 102% (inactive). For O=C(/C=C/c1cccc(O)c1)c1ccccc1O, the growth was 96.4% (inactive). O=C(NO)c1ccc(Cn2c(=O)n(CCc3ccc(O)cc3)c(=O)c3ccccc32)cc1 was tested, and the growth was 36.9% (inactive). COc1ccc(O)c(-c2cc(-c3ccc(Cl)cc3)c(C#N)c(=O)[nH]2)c1 was tested, and the growth was 49.9% (inactive). CCC(=O)c1c(C)[nH]c(C)c1C was tested, and the growth was 90.4% (inactive). COc1cc(-c2cc3ncccc3c3nc(OCCN(C)C)c4cccnc4c23)cc(OC)c1OC was tested, and the growth was 23% (inactive). For O=C(/C=C/c1cccc2ccccc12)Nc1ncc(Cc2ccccc2)s1, the growth was -21.3% (active). For CC(C)/C=C/CC[C@](C)(O)[C@H]1CC[C@]2(C)[C@@H]1CC[C@@H]1[C@@]3(C)C/C(=C/c4cccc(C(F)(F)F)c4)C(=O)C(C)(C)[C@@H]3CC[C@]12C, the growth was 91.5% (inactive). In the case of O=C(NCN1C(=O)c2cccc3cccc(c23)C1=O)N1CCC(Cc2ccccc2)CC1, the growth is reported as 92.5% (inactive). In the case of COc1cnc2c(c1)C(=O)c1c-2n(CCCNCCN2CCOCC2)c(=O)c2cc([N+](=O)[O-])ccc12, the growth is reported as 6.27% (active). With CCCCCCCC(=O)SCC/C=C/[C@@H]1CC(=O)NCc2cccc(n2)CN(Cc2ccc3ccccc3c2)CC(=O)N[C@@H](C(C)C)C(=O)O1 the growth was 28.4% (inactive). Fc1ccc2nc(-c3cc(-c4ccc5c(c4)OCO5)n[nH]3)[nH]c2c1 was tested, and the growth was 49.5% (inactive). Cn1cc(-c2nc(-c3cn(C)c4ncccc34)cs2)c2cc(F)ccc21 was tested, and the growth was 17.2% (inactive). With NCCn1cc(-c2nc(-c3c[nH]c4ncccc34)cs2)c2ccccc21 the growth was 96.9% (inactive). In the case of COc1ccc(-c2cc(-c3c(C)oc4cc5occc5c(OC)c4c3=O)nc(N)c2C#N)cc1OC, the growth is reported as 72.2% (inactive). In the case of CN(C)c1ccc(N)c2ccccc12, the growth is reported as -94.9% (active). With CN(C)CCCCC(C(=O)CBr)(c1ccccc1)c1ccccc1 the growth was 18.8% (inactive). O=C1Nc2ccccc2/C1=C/c1cn(CCCn2c3ccccc3c(=O)c3ccccc32)c2ccccc12 was tested, and the growth was 91.1% (inactive). C=C(C)[C@@H]1CC[C@]2(C=NCCCNCCCCNCCCN)CC[C@]3(C)[C@H](CC[C@@H]4[C@@]5(C)CCCNC(C)(C)[C@@H]5CC[C@]43C)[C@@H]12 was tested, and the growth was 98.5% (inactive). With CCCCn1c(-c2ccc(O)cc2)cn2c3c(=O)[nH]c(=O)n(C)c3nc12 the growth was 54.1% (inactive). With Cc1nn(-c2ccc(Br)cc2)c2nc3[nH]c(=O)[nH]c(=O)c3nc12 the growth was 112% (inactive). Cc1cc2nc3c4cc(N)ccc4n(CCN(C)C)c3nc2cc1C was tested, and the growth was 7.08% (active). For COc1ccc(-c2nc3c(c(C)nn3-c3ccc(F)cc3)c(=O)[nH]2)cc1, the growth was 82.7% (inactive).
